Data published in PubChem BioAssay (NCATS).
Inconclusive results are not listed. Activity calls are given as the source filed them. The call rests on the fitted dose curve; in most records, active means well fitted inhibition curve with a large enough effect; inconclusive means small, poorly fitted or top-dose-only effect, or effect the other way; inactive means flat fitted curve, though single readings scatter.

experiment: qHTS for Inhibitors of Plasmodium falciparum (GB4) proliferation (AID 504315); further: nearly all actives have a fitted effect of over 50% in size; conditions: P. falciparum GB4 in erythrocytes, SYBR Green DNA, 72 h; series mostly up to 6.7 µM
Procedure, shortened: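 Parasite growth measured as SYBR Green DNA fluorescence (ex 485, em 535 nm) after overnight lysis following 72 h culture at 37 °C, 0.3% parasitemia, 2.5% hematocrit. Values normalized against DMSO and 0.29 uM artemisinin controls, with plate-stack correction.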
Potency means the concentration at half of the fitted maximal effect.

Potency, inactive:
COC(=O)C1=C(C(=O)OC)[C@@H]2N(C)c3ccc(OC)cc3[C@@]23C[C@@H](C(=O)OC)N(S(=O)(=O)c2ccc(OC)cc2)C3=N1, CCCCC1=CC2=CC(=O)C(C)(OC(=O)CC)C(=O)C2=CN1Cc1ccccc1 (configuration not stated), C=CCN1c2ccccc2[C@]23C[C@@H](C(=O)OC)N(C(=O)c4cc(C)oc4C)C2=NC(C(=O)OC)=C(C(=O)OC)[C@H]13, COC(=O)CCC(=O)OC1(C)C(=O)C=C2C=C(C3CC3)N(c3ccc(OC)cc3)C=C2C1=O (configuration not stated), COc1cccc([C@@H]2Oc3ccc(Br)cc3C(=O)[C@@H]2OC(=O)Nc2ccc(OC(F)F)cc2)c1, CCN1C(=O)N[C@H](c2ccc(Br)cc2)C(C(=O)OC)=C1C, CCCCc1nc2c(c3c1C[C@H](C)OC3)CN(C(=O)c1cc(I)ccc1F)CC2, C[C@H]1Cc2c(COc3ccccc3)nc3c(c2CO1)CN(C(=O)Cc1cccs1)CC3, C=CCN1c2ccccc2[C@]23C[C@@H](C(=O)OC)N(C(C)=O)C2=NC(C(=O)OC)=C(C(=O)OC)[C@H]13, COC(=O)CCCC1=CC2=CC(=O)C(C)(OC(=O)CCc3ccccc3)C(=O)C2=CO1 (configuration not stated), C=CCNC(=O)N1CCc2nc(COc3ccccc3)c3c(c2C1)CO[C@@H](C)C3, CCCCS(=O)(=O)N1C2=NC(C(=O)OC)=C(C(=O)OC)[C@@H]3Nc4ccccc4[C@]23C[C@H]1C(=O)OC, CC1(OC(=O)C2CCCC2)C(=O)C=C2C=C(c3ccsc3)N(c3ccc(CO)cc3)C=C2C1=O (configuration not stated), COC/C=C/C1=CC2=CC(=O)C(C)(OC(=O)c3cnc4ccccc4n3)C(=O)C2=CN1c1ccc(OC)cc1 (configuration not stated), CC#CCN1c2ccccc2[C@]23C[C@@H](C(=O)OC)N(C(=O)OCC)C2=NC(C(=O)OC)=C(C(=O)OC)[C@H]13, CCN(CC)CCCN1C=C2C(=O)C(C)(OC(=O)CCC(=O)OC)C(=O)C(Br)=C2C=C1c1ccc(OC)cc1 (configuration not stated), O=C(C=Cc1ccc2c(c1)OCO2)c1ccccc1, C=CCN1c2ccccc2[C@]23C[C@@H](C(=O)OC)N(S(=O)(=O)c4ccc(C#N)cc4)C2=NC(C(=O)OC)=C(C(=O)OC)[C@H]13, C=CCN1c2ccccc2[C@]23C[C@@H](C(=O)OC)N(S(=O)(=O)CCCC)C2=NC(C(=O)OC)=C(C(=O)OC)[C@H]13, COC(=O)CCC(=O)OC1(C)C(=O)C2=CN(Cc3ccco3)C(c3ccc(OC)cc3)=CC2=C(Br)C1=O (configuration not stated), C=CCN1c2ccccc2[C@]23C[C@@H](C(=O)OC)N(S(=O)(=O)c4c(C)noc4C)C2=NC(C(=O)OC)=C(C(=O)OC)[C@H]13, C[C@H]1Cc2c(-c3ccccc3)nc3c(c2CO1)CN(C(=O)c1cc(I)ccc1F)CC3, C[C@H]1Cc2c(COc3ccccc3)nc3c(c2CO1)CN(S(=O)(=O)c1ccc(C#N)cc1)CC3, C/C=C/C1=Cc2ccccc2C(CC(=O)OC)N1C(=O)OC (configuration not stated), CC1(OC(=O)CCc2ccccc2)C(=O)C=C2C=C(c3ccc(C#N)cc3)N(C3CCCC3)C=C2C1=O (configuration not stated), CCN1C(=O)N[C@@H](c2cccc(C(F)(F)F)c2)C(C(=O)OC)=C1C, COC(=O)C1=C(C(=O)OC)[C@@H]2N(C)c3ccccc3[C@@]23C[C@@H](C(=O)OC)N(S(=O)(=O)c2cccs2)C3=N1, COC(=O)C1=C(C(=O)OC)[C@@H]2N(C)c3ccccc3[C@@]23C[C@@H](C(=O)OC)N(S(=O)(=O)c2c(C)noc2C)C3=N1, COC(=O)CCCC1=CC2=C(c3ccccc3)C(=O)C(C)(OC(=O)C3CCCC3)C(=O)C2=CN1CCCOC(C)C (configuration not stated), CCCCc1nc2c(c3c1C[C@H](C)OC3)CN(C(=O)NCCCC(=O)OCC)CC2, CC#CCN1c2ccccc2[C@]23CCC(=O)N(CCCOC(C)C)C2=NC(C(=O)OC)=C(C(=O)OC)[C@H]13, CC[C@@H](C)CN1C(=O)N[C@@H](c2ccccc2)C(C(C)=O)=C1C, C=CCN1c2ccccc2[C@]23C[C@@H](C(=O)OC)N(C(=O)COCc4ccccc4)C2=NC(C(=O)OC)=C(C(=O)OC)[C@H]13, CCCCS(=O)(=O)N1C2=NC(C(=O)OC)=C(C(=O)OC)[C@@H]3N(C)c4ccccc4[C@]23C[C@H]1C(=O)OC, COC/C=C/C1=CC2=CC(=O)C(C)(OC(=O)c3cnc4ccccc4n3)C(=O)C2=CN1CCCCO (configuration not stated), COC(=O)CCCC1=CC2=CC(=O)C(C)(OC(=O)c3cccs3)C(=O)C2=CN1Cc1ccccc1 (configuration not stated)

Potency, active:
CCCC[C@]12Cc3cc(OC)c(OC)cc3[C@H](O1)C1=C(O2)C(=O)c2ccccc2C1=O 1.69 µM
